In the library only some 3.7% were active in any assay of this set; here they are far more common.
CHT PAM = human CHT allosteric activation; CHT-expressing cells, membrane potential dye, choline EC20; hits give high values; LV-AA mutant CHT in HEK293 cells; B-score at 10 µM; 310,000 tested, 0.49% active; Q9GZV3;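 active = initial fluorescence not abnormally high and integrated response B-score, plate-corrected, over 3 SD above library mean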
Target sequence (Q9GZV3 whole entry, looked up): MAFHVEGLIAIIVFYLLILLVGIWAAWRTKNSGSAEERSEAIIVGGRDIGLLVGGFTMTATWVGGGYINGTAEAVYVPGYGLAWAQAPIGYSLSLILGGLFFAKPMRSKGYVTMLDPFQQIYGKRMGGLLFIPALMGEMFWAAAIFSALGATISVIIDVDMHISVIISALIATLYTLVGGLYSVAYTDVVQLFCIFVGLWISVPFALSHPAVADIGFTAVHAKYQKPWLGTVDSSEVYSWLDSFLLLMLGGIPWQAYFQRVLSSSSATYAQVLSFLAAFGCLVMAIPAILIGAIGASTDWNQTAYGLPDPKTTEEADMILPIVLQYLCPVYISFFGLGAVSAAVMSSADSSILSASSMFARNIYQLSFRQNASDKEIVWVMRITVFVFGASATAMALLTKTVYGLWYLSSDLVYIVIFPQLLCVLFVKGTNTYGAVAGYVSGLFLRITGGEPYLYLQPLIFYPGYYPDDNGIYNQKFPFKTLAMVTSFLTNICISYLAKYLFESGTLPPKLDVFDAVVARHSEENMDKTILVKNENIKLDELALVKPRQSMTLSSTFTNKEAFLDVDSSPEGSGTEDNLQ
CHT block = inhibitors of human choline transporter CHT; Q9GZV3; CHT-expressing cells, membrane potential dye, choline response; hits give low values; B-score at 10 µM; 310,000 tested, 0.86% active; AID 488975;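 active = B-score over 3 SD under the library average, and starting fluorescence ratio not unusually high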;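 also: choline stimulus applied at its EC90 after an EC20 pre-addition; B-score computed on integrated fluorescence ratio after choline addition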
ANO1 block = blocks the mouse calcium-activated chloride channel TMEM16A; 310,000 tested, 1.2% active; normalized B-score (activity score, 25-100; higher = stronger inhibition) at 10 µM; HEK293 TMEM16A/YFP iodide influx fluorescence, ionomycin; Q8BHY3;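 active = ratio plate-corrected score three or more library SD toward inhibition, starting fluorescence score within five deviations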;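 also: score derived from kinetic fluorescence span divided by baseline fluorescence per well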
GPR7 antag = human neuropeptides B/W receptor 1 antagonism; 290,000 tested, 1.1% active; inhibition, % at 4.4 µM; GPR7-expressing cells, fluorescence antagonist assay; P48145; in the data active = inhibition above about 16%, passing the limit was not always enough;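 also: cells stimulated with the agonist NPW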
TMEM16A act = mouse TMEM16A channel activation, primary screen; B-score at 10 µM; HEK293 TMEM16A/YFP-H148Q/I152L, iodide quench fluorescence; hits give low values; 340,000 tested, 0.3% active;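 active = fluorescence-ratio B-score plate-corrected deviation score at least 3 library SD below zero, with starting fluorescence score within 5 deviations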;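 also: channel opened by trigger with iodide after compound preincubation; score built on the fluorescence ratio of max minus min over baseline; more negative score means more quench and so TMEM16A activation or potentiation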
Kir21 block = blocks the mouse Kir2.1 inward-rectifier potassium channel | P35561 | HEK293-Kir2.1, FluxOR thallium flux fluorescence; hits give low values | B-score at 10 µM | 310,000 tested, 0.85% active;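 active = fluorescence ratio B-score at or below minus 3 SD of library scores, with starting-brightness B-score within 2 SD, cut at about -4.2 in these data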;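 also: channel flux triggered by added potassium and thallium sulfate stimulus; B-score of peak minus minimum fluorescence over baseline after thallium stimulus; more negative B-score means stronger Kir2.1 block with less thallium influx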
CHT block conf = confirmation of human choline transporter CHT inhibitors; shares compounds with CHT block; CHT-expressing cells, choline membrane potential dye; LV-to-AA substituted CHT, HEK293 cells; CHT activity remaining % of control (hits give low values), % at 10 µM; 2,400 tested, 70% active; AID 493221;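 active = choline transporter activity left, mean of duplicates at 10 µM, below buffer-only control mean minus 3 SD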;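 also: depolarization triggered by choline at its EC90 following an EC20 pre-addition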
HEK293 MPD ctr = counter-screen for CHT inhibitors: effect in parental HEK293 cells; membrane potential dye, choline response; active = decrease or increase beyond buffer ±3SD; membrane potential ratio readout (active if shifted either direction beyond buffer ±3SD; no single direction) at 10 µM; shares compounds with CHT block; 2,400 tested, 4% active;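 also: parental cells lack the transporter so any hit is non-specific; ratio is peak minus trough fluorescence over baseline after EC90 choline challenge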
A number is an active result; n = inactive; x = no result shown.

SMILES	CHT PAM	CHT block	ANO1 block	GPR7 antag	TMEM16A act	Kir21 block	CHT block conf	HEK293 MPD ctr
CCC(C)[C@H](NS(=O)(=O)c1ccc(C)cc1)C(=O)N1CCC(C(=O)N[C@@H](Cc2ccccc2)C(=O)O)CC1 (stereo not given in full)	n	n	n	n	n	n	x	x
COc1ccc(CN(C)c2ncnc3sccc23)c(OC)c1OC	n	n	n	n	n	n	65.1%	n
CSCC[C@@H](C(=O)NCCCCCCCCCCC(=O)N1CCN(C(=O)OC(C)(C)C)CC1)n1cc(CCO)nn1	n	-6.37	n	x	n	x	40.0%	n
O=C(Nc1ccccc1)N1CCCC(c2nc(-c3ccc(F)cc3)no2)C1 (stereo not given)	n	-5.9	n	n	n	n	n	n
Cc1c(Cc2ccccc2)c(=O)oc2c(C)c(OCc3nn[nH]n3)ccc12	n	n	n	n	n	x	x	x
Cc1cc(C(=O)NNS(=O)(=O)c2ccc(C(C)(C)C)cc2)nn1C(C)(C)C	n	n	n	n	n	n	x	x
CN(CC(=O)Nc1cccc(F)c1)C(=O)CC1CCCCC1	n	n	n	x	n	n	x	x
COc1ccccc1C(c1c(O)nc(SC)[nH]c1=O)c1c(O)nc(SC)[nH]c1=O	n	n	n	x	n	n	n	n
CCC1CCCCN1CCCNC(=O)c1ccc2c(c1)c(C)c(C)n2C (stereo not given)	n	-5.7	n	n	n	n	35%	n
Cc1ccc(C(C)NC(=S)NCc2ccc(F)cc2)cc1C (stereo not given)	n	-5.1	n	n	n	-11	71%	n
CC(C)(C)c1ccccc1NC(=O)NC1CCN(Cc2c(F)cccc2Cl)CC1	n	n	n	n	n	n	x	x
O=c1c2ccccc2[nH]c(=S)n1CCCN1CCN(c2ccccc2)CC1	n	n	n	n	n	n	x	x
C=CCSc1nnc(-c2ccncc2)n1-c1ccc(OCC)cc1	n	-5.5	n	n	n	n	59%	-8.4
COc1ccc(C(=O)NCCCSC)cc1OC1CCN(C(C)C)CC1	n	-9.1	n	n	n	n	18%	n
CC(C(=O)NC1CCCCCC1)N(c1ccccc1)S(C)(=O)=O (stereo not given)	n	-12	n	n	n	n	n	n
S=c1nc(-c2cc(Cl)cc(Cl)c2)[nH][nH]1	n	-5.8	n	n	n	n	32%	n
Cc1cc(C)c(C#N)c(N2CCN(Cc3ccc4c(c3)OCO4)CC2)n1	n	n	n	n	n	n	x	x
O=C(CSc1nccn1-c1ccc(F)cc1)NCc1ccc(F)cc1	n	-5.3	n	n	n	n	53%	n
Cc1ncoc1C(=O)Nc1ccc(Oc2ccccc2)cc1	n	-5.96	n	n	n	n	56.9%	n
CC(=O)Nc1ccc2c(c1)N(S(=O)(=O)c1cccs1)CCC2	n	n	n	x	n	n	x	x
C/C(=N\N=C(N)N)c1cccc(Cl)c1	n	n	n	n	n	n	x	x
O=C(CSc1nc2ccccc2[nH]1)c1ccc2c(c1)OCO2	n	-6.1	n	n	n	n	36%	n
Cc1cc(F)ccc1S(=O)(=O)Nc1ncnc2sc3c(c12)CCC3	n	n	n	n	n	n	x	x
CC(C)(C)c1ccc(OCCN2CCCC2)cc1	n	n	n	n	n	n	x	x
Cc1ccc(C(=O)CCS(=O)(=O)c2ccc(Br)cc2)cc1	n	n	n	n	n	n	x	x
Cc1ccc(C)c(NC(=O)c2cccc(Oc3ccc([N+](=O)[O-])cc3Cl)c2)c1	n	-7.2	n	n	n	n	49%	n
CN1CCN(C(=O)c2ccc3c(c2)N(Cc2ccc(F)cc2)C(=O)c2ccccc2S3=O)CC1 (stereo not given)	n	n	n	n	n	n	x	x
O=C(NCCCN1CCOCC1)C(c1ccccc1)c1ccccc1	n	n	n	n	n	n	x	x
